A selection: hits, their analogues and other compounds. The true share with any hit is near 6.2%.
HT1080 IDH1KD tx: qHTS for induction of synthetic lethality in tumor cells producing 2HG: qHTS for the HT-1080-IDH1KD cell line. Potency, µM (doses to about 46.1 µM), for inactives: at the top dose activity, negative = toxicity, usual class: cytotoxic. HT-1080 IDH1 knockdown viability, ATP luminescence, 48 h. 360,000 tested, 2% active. AID 686971, 2013;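 further: 0% = DMSO wells and -100% = cell-free medium wells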
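In this qHTS, HT-1080 cells depleted of IDH1 are exposed for 48 h at 37 °C to compound titrations. Toxicity is scored from CellTiter-Glo luminescence, with DMSO as full viability and medium alone as none.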
KB-V1 MDR tox: qHTS assay for MDR1-selective chemotherapeutics: Primary screen using the drug-selected MDR subline cells KB-V1. Potency, µM (titrated, usually from 46.1 µM), most hits filed as cytotoxic. AID 1347076, 2019. KB-V1 MDR cells viability, CellTiter-Glo, 72 h. 400,000 tested, 3.4% active; further: on the % scale 0 is the no-effect control and ±100 the full control effect; nearly all actives have a fitted effect of over 60% in size
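In this primary screen, KB-V1 cells overexpressing P-gp are incubated with library compounds (lowest to highest concentration) for 72 h at 37 degrees C before a luminescent ATP viability read.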
HT1080-NT tox: qHTS for induction of synthetic lethality in tumor cells producing 2HG: qHTS for the HT-1080-NT fibrosarcoma cell line. HT-1080-NT fibrosarcoma viability, CellTiter-Glo ATP luminescence, 48 h. Potency, µM (series often up to 46.1 µM), without a hit: top-dose activity, negative = less viability, most hits filed as cytotoxic. 360,000 tested, 1.6% active. AID 686970, 2013;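 further: NT is the 2HG producing partner of a matched IDH1 knockdown line; 0% = DMSO-treated cells and -100% = media-only wells without cells; nearly all actives have a fitted effect of over 55% in size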
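Viability of the 2HG-overproducing fibrosarcoma line after 48 hours of compound exposure at 37 degrees C was determined by luminescence with CellTiter-Glo, and concentration-effect curves were then fitted and categorized.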
ATXN viability: Viability Counterscreen for Primary qHTS for Inhibitors of ATXN expression; S2 cells (HEK-293 line with an ATXN2-luciferase reporter) viability, CellTiter-Fluor protease fluorescence, 24 h; AID 651635, 2014; Potency, µM (top dose mostly 56.7 µM), most hits filed as cytotoxic; 400,000 tested, 0.49% active; further: nearly all actives have a fitted effect of over 40% in size
ATXN2 expr inh: Primary qHTS for Inhibitors of ATXN expression; HEK-293 ATXN2-luciferase reporter, luminescence, 24 h; Potency, µM (doses to about 57 µM), for inactives: at the top dose activity change, negative = inhibition, hits mostly inhibitors; 360,000 tested, 0.72% active; AID 1745845, 2022; further: on the % scale 0 is the no-effect control and ±100 the full control effect; nearly all actives have a fitted effect of over 55% in size
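ATXN2-luciferase reporter cells (luciferase flanked by upstream and downstream ATXN2 gene portions) were treated 24 h at 37 °C with compounds at up to 57 uM. SteadyGlo luminescence gave expression; GF-AFC fluorescence gave viability.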
KB-3-1 tox: qHTS assay for MDR1-selective chemotherapeutics: Primary screen using the parental adenocarcinoma cell KB-3-1. KB-3-1 viability, CellTiter-Glo ATP luminescence, 72 h. Potency, µM (titrated, usually from 46.1 µM), usual class: cytotoxic. 400,000 tested, 1.4% active; further: on the % scale 0 is the no-effect control and ±100 the full control effect; nearly all actives have a fitted effect of over 60% in size
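Cytotoxicity in the drug-sensitive parental line KB-3-1 was scored as loss of CellTiter-Glo luminescence following 72 h incubation with compound. Values come from curve fitting of normalized concentration-response data.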
Numbers without * were called inactive; i = inactive; ? = inconclusive; · = no result shown; ! = not active in a repeat; [ ] = remark or other dose. The call rests on the fitted dose curve; in most records, active means well fitted curve in the direction sought with a large enough effect; inconclusive means small, poorly fitted or top-dose-only effect, or another doubt; inactive means no such curve, though single readings can be large; an effect the other way counts as inactive or inconclusive. Potency means the concentration at half of the fitted maximal effect.

SMILES	HT1080 IDH1KD tx	KB-V1 MDR tox	HT1080-NT tox	ATXN viability	ATXN2 expr inh	KB-3-1 tox
COc1cc(NC(=O)COC(=O)C2CC2)c(C)cc1[N+](=O)[O-]	8%	i	5%	i	-1%	i
COc1ccc(C(O)(CCC(C)C)C(CN2CCOCC2)c2ccc(Cl)cc2)cc1 (centres undefined)	?	26µM*	?	i	-28%	?
CCN(CC)C(=S)SSC(=S)N(CC)CC	0.0052µM*!	i	?	71µM*!	?	i
COCCNc1nc(NCCOc2ccccc2Cl)c2sc(-c3ccccc3)cc2n1	?	i	?	?	0%	i
NC(=O)c1cccc2[nH]c(-c3ccc([C@H]4CCCN4)cc3F)nc12	·	·	·	·	-24%	·
CCN1C(=O)c2cccc3c(S(=O)(=O)Nc4ccncc4)ccc1c23	-2%	i	-2%	i	3%	i
Cc1ccc(C(=O)CSc2nnc(-c3ccco3)o2)o1	0%	i	-10%	i	25%	i
O=C(NC1(Cc2ccccc2)CCN(Cc2ccc(-c3ccccc3)cc2)C1=O)c1ccccc1 (centres undefined)	?	?	?	32µM*	?	?
CC(=O)c1cccc(OCc2cc(C(=O)N(C)Cc3nccs3)no2)c1	2%	i	10%	i	·	i
O=C(NC1CCCCCC1)c1cc2c(Cl)nc3ccccc3c2s1	·	?	·	i	7%	i
CCCCNc1c(-c2ccc(SC(C)CC)cc2)nc2cnccn12 (centres undefined)	?	i	?	·	?	?
S=C(NCCN(C1CCCCC1)C1CCCC1)Nc1cccc(Cl)c1	16µM*	?	16µM*	?	?	?
COc1ccc(CCN(C)C(=O)COc2ccc(C(=O)c3ccccc3)cc2)cc1OC	-6%	i	-8%	i	-3%	i
Cn1cccc1/C=N/NC(=O)c1cc(-c2cccs2)nc2ccccc12	?	6.5µM*	?	i	-23%	7.3µM*
C[C@H]1C[C@H]2[C@@H]3CCC4=CC(=O)C=C[C@]4(C)[C@@]3(F)[C@@H](O)C[C@]2(C)[C@@]1(O)C(=O)CCl	·	·	·	i	·	·
Cc1ccc2nc(SCC(=O)Nc3ccccc3N3CCOCC3)c(C#N)cc2c1	?	i	?	i	0%	?
Cc1ccc(CCNC(=O)c2ccc(CSc3nc4ccncc4n3Cc3ccc(F)cc3)cc2)cc1	·	i	·	?	-29%	i
O=C1/C(=C/c2ccc([N+](=O)[O-])cc2)C=C(c2ccccc2)N1c1ccc(O)cc1	?	5.8µM*	-15%	?	20µM*	?
O=C(CCSc1nc(-c2ccc3c(c2)OCO3)cc(C(F)(F)F)n1)NCc1ccccc1	?	i	-12%	i	-21%	i
CCn1cc(C(=O)O)c(=O)c2cc(F)c(N/N=C/c3ccccc3)cc21	-18%	7.3µM*	-4%	i	-20%	?
Cc1ccc(/C=C/c2nc3ccccc3c(=O)n2CCc2ccccc2)cc1	-12%	2.6µM*	-19%	i	-5%	i
Cc1cc(C(=O)C(=O)Nc2nncs2)c(C)n1-c1ccc(Cl)cc1	·	i	·	i	1%	i
O=c1c2ccccc2sn1-c1ccc(Cl)cc1Cl	?	15µM*	-21%	·	?	?
Cc1cc(NO)nc(-c2ccc(Br)cc2)n1	-8%	i	10µM*	i	27%	i
COc1cccc(C(=O)Nc2ccccc2)c1	-3%	i	6%	?	46%	i
SMILES	HT1080 IDH1KD tx	KB-V1 MDR tox	HT1080-NT tox	ATXN viability	ATXN2 expr inh	KB-3-1 tox
CC(O)(CS(=O)(=O)Cc1ccccc1)C(=O)Nc1ccc(C(F)(F)F)cc1 (centres undefined)	?	21µM*	-9%	i	-8%	i
CCN(CC)c1ccc(/C=N/NC(=S)NCc2ccccc2)c(O)c1	?	i	-28%	i	?	7.3µM*
CCCCCCCCCCCCCCCC[n+]1ccc(/C=C/c2c(C)[nH]c3ccccc23)cc1	·	i	·	·	·	1.3µM*
CCCCOCCCNc1ncnc2c1[nH]c1ccccc12	18µM*	1.6µM*	13µM*	i	?	2.6µM*
C=Cc1cc2c(cc1O)CCC1C2CCC2(C)C(O)CCC12 (centres undefined)	?	?	?	?	-18%	18µM*
COc1ccc(NC(=O)COc2ccc(N(C)S(=O)(=O)c3ccc(Cl)cc3)cc2)cc1OC	-28%	0.92µM*	-7%	?	?	21µM*
COc1ccccc1/C=C/c1cncc(/C=C/c2ccccc2OC)c1	·	i	·	·	·	?
CCCCCc1c(-c2ccc(OC)cc2)ncn1CCc1ccccc1OC	16µM*	10µM*	21µM*	·	?	?
Cn1nc(C(F)(F)F)c(/C=N/OC(=O)c2ccccc2Cl)c1SCc1ccccc1Cl	-25%	?	?	i	-22%	?
CCOC(=O)c1c(C)n(-c2ccc(C)cc2)c2c(C(C(C)=O)C(=O)O)c(Br)c(O)c(O)c12 (centres undefined)	-19%	i	?	i	-10%	i
COC(=O)/C=C\C(C#N)(C#N)N=Cc1ccc(OC)cc1	5.8µM*	i	?	?	?	?
COc1ccc(C(O)(CC(C)C)C(CN2CCOCC2)c2ccccc2)cc1 (centres undefined)	-7%	i	-5%	i	-5%	i
Cc1ccc(CN(c2ccc(C(=O)Nc3ccc4c(c3)OCO4)cc2)S(C)(=O)=O)cc1	-6%	6.5µM*	0%	i	9%	i
CC/C(=N\NC(=O)c1ccc(CN(C)S(=O)(=O)c2ccc(C)cc2)cc1)c1ccc(OC(F)F)cc1	-5%	15µM*	-9%	i	-21%	?
O=C(c1nn2c(C(F)(F)F)cc(-c3ccco3)nc2c1Br)N1CCCc2ccccc21	10µM*	23µM*	23µM*	?	-21%	?
O=C(COc1ccc(C(=O)c2ccc(F)cc2)cc1)Nc1cccc(S(=O)(=O)N2CCOCC2)c1	-13%	12µM*	-12%	?	0%	i

Screening results deposited in PubChem by National Center for Advancing Translational Sciences (NCATS).
